Test results taken from PubChem BioAssay (NCI).
About 83,000 compounds went through this panel and 20% of them were active in at least one assay; those are over-represented in the sample as a whole.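 Assay: single dose, 48 h. Readout: percent growth (0 = no net growth; negative = cell death). Active: <10.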 Calls of active or inactive are those of the source.

Columns and labels:
Assay in all cases: NCI-60 one-dose screen, 48 h (100 = growth as untreated, 0 = no growth, -100 = all killed)
Conditions in all cases: 10 µM unless noted
NCI-H23 lung = test system: NCI-H23 lung
NCI-H322M lung = test system: NCI-H322M lung
HOP-62 NSCLC = test system: HOP-62 NSCLC
NCI-H460 lung = test system: NCI-H460 lung
HOP-92 NSCLC = test system: HOP-92 NSCLC
NCI-H522 lung = test system: NCI-H522 lung
A549/ATCC NSCLC = test system: A549/ATCC NSCLC
786-0 renal = test system: 786-0 renal
COLO 205 colon = test system: COLO 205 colon
DU-145 prostate = test system: DU-145 prostate
K-562 leukemia = test system: K-562 leukemia
MALME-3M melanoma = test system: MALME-3M melanoma
MDA-MB-231 breast = test system: MDA-MB-231 breast
RXF 393 renal = test system: RXF 393 renal
SF-268 CNS = test system: SF-268 CNS
SF-295 CNS = test system: SF-295 CNS
SF-539 CNS = test system: SF-539 CNS
UACC-257 melanoma = test system: UACC-257 melanoma
M14 melanoma = test system: M14 melanoma
HCT-15 colon = test system: HCT-15 colon

Measured: growth

Cn1nc(C(C)(C)C)cc1NC(=O)Cc1ccc(/C=C2\C(=O)Nc3ccccc32)cc1
inactive: NCI-H23 lung 41.1% | NCI-H322M lung 84.8% | HOP-62 NSCLC 74.3% | NCI-H460 lung 67.8% | HOP-92 NSCLC 59.5% | NCI-H522 lung 45% | A549/ATCC NSCLC 57.6% | 786-0 renal 72.1% | COLO 205 colon 80.2% | DU-145 prostate 56.6% | K-562 leukemia 22.3% | MALME-3M melanoma 58% | MDA-MB-231 breast 66.4% | RXF 393 renal 70.9% | SF-268 CNS 63.1% | SF-295 CNS 51.7% | SF-539 CNS 54.9% | UACC-257 melanoma 41.4% | M14 melanoma 56.5% | HCT-15 colon 48.4%

O=C1c2cc(Cl)ccc2Oc2cc([N+](=O)[O-])ccc2N1c1ccc(F)cc1F
inactive: NCI-H23 lung 94.1% | NCI-H322M lung 92.5% | HOP-62 NSCLC 87.8% | NCI-H460 lung 93.2% | HOP-92 NSCLC 98.9% | NCI-H522 lung 49.9% | A549/ATCC NSCLC 66.7% | 786-0 renal 93.6% | COLO 205 colon 96.5% | DU-145 prostate 89.8% | K-562 leukemia 78.8% | MALME-3M melanoma 103% | MDA-MB-231 breast 83% | RXF 393 renal 89.6% | SF-268 CNS 72.9% | SF-295 CNS 94.6% | SF-539 CNS 96.7% | UACC-257 melanoma 91% | M14 melanoma 99.2% | HCT-15 colon 86.9%

O=c1oc2ccc(Cl)cc2c(=O)n1-c1cc(C(F)(F)F)cc(C(F)(F)F)c1
inactive: DU-145 prostate 14.4%
active: NCI-H23 lung -5.36% | NCI-H322M lung 3.4% | HOP-62 NSCLC -9.09% | NCI-H460 lung 1.5% | HOP-92 NSCLC -7% | NCI-H522 lung -14.3% | A549/ATCC NSCLC 6.11% | 786-0 renal -11.8% | COLO 205 colon -74.8% | K-562 leukemia 8.63% | MALME-3M melanoma -33.8% | MDA-MB-231 breast -21.9% | RXF 393 renal -5.99% | SF-268 CNS 3.66% | SF-295 CNS -65.1% | SF-539 CNS -5.73% | UACC-257 melanoma -14.7% | M14 melanoma -22.5% | HCT-15 colon -5.03%

COc1ccc(S(=O)(=O)N(Cc2ccc3c(n2)C=CC(C)(C)O3)C2CCC2)cc1OC
inactive: HCT-15 colon 13.5%
active: NCI-H23 lung -14.5% | NCI-H322M lung -20.1% | HOP-62 NSCLC 1.37% | NCI-H460 lung 1.79% | HOP-92 NSCLC -19.6% | NCI-H522 lung -27.7% | A549/ATCC NSCLC -2.9% | 786-0 renal -26.5% | COLO 205 colon 0.159% | DU-145 prostate -8.1% | K-562 leukemia 7.07% | MALME-3M melanoma -36.9% | MDA-MB-231 breast 3.21% | RXF 393 renal -20.2% | SF-268 CNS -9.29% | SF-295 CNS -43.3% | SF-539 CNS 0.455% | UACC-257 melanoma -13.9% | M14 melanoma -59.1%

O=C(Nc1ccc(I)cc1F)c1cc(F)ccc1O
active: NCI-H23 lung -2.66% | NCI-H322M lung 4.87% | HOP-62 NSCLC -16.6% | NCI-H460 lung 1.95% | HOP-92 NSCLC -9.55% | NCI-H522 lung -15.8% | A549/ATCC NSCLC 6.45% | 786-0 renal -0.577% | K-562 leukemia 6.93% | MALME-3M melanoma -31.4% | MDA-MB-231 breast -23.7% | RXF 393 renal -2.46% | SF-268 CNS 8.56% | SF-295 CNS -68.5% | SF-539 CNS 1.28% | UACC-257 melanoma -17.3% | M14 melanoma -14.5% | HCT-15 colon 0.237%
inactive: COLO 205 colon 25.1% | DU-145 prostate 15.1%

CCCCCCC(O)(c1ccc(F)cc1)C(CN1CCOCC1)c1ccccc1 (stereo not given)
inactive: NCI-H23 lung 25.4% | NCI-H322M lung 74.7% | HOP-62 NSCLC 56.9% | NCI-H460 lung 16.1% | NCI-H522 lung 26.9% | A549/ATCC NSCLC 23.9% | 786-0 renal 44.9% | DU-145 prostate 51.7% | K-562 leukemia 12.9% | MALME-3M melanoma 24.5% | MDA-MB-231 breast 26.2% | RXF 393 renal 20.6% | SF-268 CNS 47.4% | SF-539 CNS 79.1% | UACC-257 melanoma 57.2% | M14 melanoma 35.5% | HCT-15 colon 28.1%
active: HOP-92 NSCLC -16.1% | COLO 205 colon -21.7% | SF-295 CNS -21.5%

O=C(N/N=C/c1ccccc1Cl)C(=O)Nc1cccc(C(F)(F)F)c1
inactive: NCI-H23 lung 105% | NCI-H322M lung 108% | HOP-62 NSCLC 106% | NCI-H460 lung 99.4% | HOP-92 NSCLC 92.2% | NCI-H522 lung 105% | A549/ATCC NSCLC 88.8% | 786-0 renal 103% | COLO 205 colon 113% | DU-145 prostate 101% | K-562 leukemia 85.3% | MALME-3M melanoma 111% | MDA-MB-231 breast 99.3% | RXF 393 renal 97.9% | SF-268 CNS 105% | SF-295 CNS 87.7% | SF-539 CNS 102% | UACC-257 melanoma 103% | M14 melanoma 105% | HCT-15 colon 97.1%

CC(=S)NC(=O)C(=O)/C=C1/NC(=O)C(=O)S1
inactive: NCI-H23 lung 97.4% | NCI-H322M lung 105% | HOP-62 NSCLC 100% | NCI-H460 lung 107% | HOP-92 NSCLC 96.5% | NCI-H522 lung 105% | A549/ATCC NSCLC 111% | 786-0 renal 103% | COLO 205 colon 124% | DU-145 prostate 111% | K-562 leukemia 110% | MALME-3M melanoma 107% | MDA-MB-231 breast 103% | RXF 393 renal 110% | SF-268 CNS 100% | SF-295 CNS 101% | SF-539 CNS 102% | UACC-257 melanoma 108% | M14 melanoma 106% | HCT-15 colon 102%

COc1cc2cc3c(=O)n4c(cc5cc(OC)ncc54)c(=O)n3c2cn1
inactive: NCI-H23 lung 101% | NCI-H322M lung 97.4% | HOP-62 NSCLC 95.3% | NCI-H460 lung 107% | HOP-92 NSCLC 114% | NCI-H522 lung 99.2% | A549/ATCC NSCLC 102% | 786-0 renal 99.1% | COLO 205 colon 114% | DU-145 prostate 106% | K-562 leukemia 102% | MALME-3M melanoma 93.1% | MDA-MB-231 breast 109% | RXF 393 renal 106% | SF-268 CNS 102% | SF-295 CNS 87.7% | SF-539 CNS 106% | UACC-257 melanoma 110% | M14 melanoma 105% | HCT-15 colon 106%

Clc1ccc(Oc2ccc(Nc3ncnc4onc(-c5ccccc5)c34)cc2)c(Cl)c1
inactive: NCI-H23 lung 89.4% | NCI-H322M lung 111% | HOP-62 NSCLC 104% | NCI-H460 lung 101% | HOP-92 NSCLC 102% | NCI-H522 lung 73.2% | A549/ATCC NSCLC 91.2% | 786-0 renal 96.3% | COLO 205 colon 105% | DU-145 prostate 106% | K-562 leukemia 78.1% | MALME-3M melanoma 105% | MDA-MB-231 breast 99.7% | RXF 393 renal 120% | SF-268 CNS 102% | SF-295 CNS 97% | SF-539 CNS 98.8% | UACC-257 melanoma 99% | M14 melanoma 95.6% | HCT-15 colon 89%

CCOC(=O)c1sc(-c2ccc(OS(=O)(=O)c3ccccc3[N+](=O)[O-])c(C=O)c2)nc1C
inactive: NCI-H23 lung 50.6% | NCI-H322M lung 58.4% | HOP-62 NSCLC 117% | NCI-H460 lung 91.2% | HOP-92 NSCLC 65.6% | NCI-H522 lung 18.8% | A549/ATCC NSCLC 82.3% | 786-0 renal 80.3% | COLO 205 colon 117% | DU-145 prostate 78.1% | K-562 leukemia 12.8% | MALME-3M melanoma 37.8% | MDA-MB-231 breast 84% | RXF 393 renal 108% | SF-268 CNS 46.6% | SF-295 CNS 107% | SF-539 CNS 76.6% | UACC-257 melanoma 49.5%
active: M14 melanoma 5.91% | HCT-15 colon 6.3%

O=C1NC(=S)NC(=O)C1=Cc1cn(Cc2cn(Cc3cccc4ccccc34)nn2)c2ccccc12
inactive: NCI-H23 lung 88% | NCI-H322M lung 93.7% | HOP-62 NSCLC 94.9% | NCI-H460 lung 89.4% | HOP-92 NSCLC 102% | NCI-H522 lung 97.2% | A549/ATCC NSCLC 106% | 786-0 renal 115% | COLO 205 colon 114% | DU-145 prostate 105% | K-562 leukemia 121% | MALME-3M melanoma 86.5% | MDA-MB-231 breast 87.6% | RXF 393 renal 84.6% | SF-268 CNS 95.4% | SF-295 CNS 98.4% | SF-539 CNS 96.3% | UACC-257 melanoma 103% | M14 melanoma 95% | HCT-15 colon 100%

CCn1c(Cc2ccccc2Nc2c(Cl)cccc2Cl)nnc1SCC(=O)NN1C(=O)/C(=C/c2cccc(OC)c2OC)SC1=S
inactive: NCI-H23 lung 98.4% | NCI-H322M lung 99% | HOP-62 NSCLC 98.6% | NCI-H460 lung 103% | HOP-92 NSCLC 96.9% | NCI-H522 lung 86.8% | A549/ATCC NSCLC 96.3% | 786-0 renal 104% | COLO 205 colon 112% | DU-145 prostate 105% | K-562 leukemia 89.7% | MALME-3M melanoma 97.1% | MDA-MB-231 breast 102% | RXF 393 renal 112% | SF-268 CNS 96.1% | SF-295 CNS 95% | SF-539 CNS 101% | UACC-257 melanoma 101% | M14 melanoma 103% | HCT-15 colon 99.8%

COc1ccc2[nH]c(O)c(N=NC(=O)c3oc4ccccc4c3C)c2c1
active: HOP-62 NSCLC -24.1% | NCI-H460 lung -22.8% | HOP-92 NSCLC -44% | A549/ATCC NSCLC -23.6% | 786-0 renal -66.9% | MALME-3M melanoma -29.5% | RXF 393 renal -36.2% | SF-295 CNS 5.05%
inactive: NCI-H23 lung 10.6% | NCI-H322M lung 30.6% | NCI-H522 lung 54.3% | COLO 205 colon 22.8% | DU-145 prostate 17.6% | K-562 leukemia 42.5% | MDA-MB-231 breast 23.8% | SF-268 CNS 57.7% | SF-539 CNS 37.5% | UACC-257 melanoma 50% | M14 melanoma 28.7% | HCT-15 colon 41.1%

O=C1/C(=C/c2cccc(O)c2)COc2ccc(O)cc21
inactive: NCI-H23 lung 86.5% | NCI-H322M lung 98.2% | HOP-62 NSCLC 103% | NCI-H460 lung 76.3% | HOP-92 NSCLC 104% | NCI-H522 lung 36.6% | A549/ATCC NSCLC 103% | 786-0 renal 82.1% | COLO 205 colon 102% | DU-145 prostate 80.5% | MALME-3M melanoma 78.6% | MDA-MB-231 breast 103% | RXF 393 renal 115% | SF-268 CNS 90.3% | SF-295 CNS 105% | SF-539 CNS 92.3% | UACC-257 melanoma 93.3% | M14 melanoma 85.3% | HCT-15 colon 10.6%
active: K-562 leukemia 7.52%
